Results: PubChem BioAssay
Calls of active or inactive are those of the source. Unless noted, how the calls were made is not given here.

How the values were obtained:
[1] = anti-His antibody binders, primary screen, artefact control for SMM control protein annotation, biochemical, small-molecule microarray, 635 nm fluorescence (AID 1128); settings: anti-His Alexa647 antibody binding, higher = more signal;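 further: score merges feature fluorescence with signal-to-noise for each printed compound spot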
[2] = system: Human papillomavirus type 1a E7 protein (residues 1-88); assay: HPV1a E7 small-molecule binders, primary screen, biochemical, small-molecule microarray, residues 1-88, 635 nm (AID 1129); settings: small-molecule microarray binding, fluorescence 635 nm; higher = more signal
[3] = molecular target: Focal adhesion kinase 1 (Homo sapiens) (UniProt Q05397); assay: small-molecule microarray binders of FAK, primary screen, biochemical, 635/667 nm fluorescence, BSA, DTT (AID 1130); settings: PTK2 binding, 635 nm fluorescence, higher = more signal;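 further: composite of spot emission at 667 nm and signal to noise over triplicate slides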
Chain of Focal adhesion kinase 1 (Homo sapiens) (Q05397 whole entry, looked up): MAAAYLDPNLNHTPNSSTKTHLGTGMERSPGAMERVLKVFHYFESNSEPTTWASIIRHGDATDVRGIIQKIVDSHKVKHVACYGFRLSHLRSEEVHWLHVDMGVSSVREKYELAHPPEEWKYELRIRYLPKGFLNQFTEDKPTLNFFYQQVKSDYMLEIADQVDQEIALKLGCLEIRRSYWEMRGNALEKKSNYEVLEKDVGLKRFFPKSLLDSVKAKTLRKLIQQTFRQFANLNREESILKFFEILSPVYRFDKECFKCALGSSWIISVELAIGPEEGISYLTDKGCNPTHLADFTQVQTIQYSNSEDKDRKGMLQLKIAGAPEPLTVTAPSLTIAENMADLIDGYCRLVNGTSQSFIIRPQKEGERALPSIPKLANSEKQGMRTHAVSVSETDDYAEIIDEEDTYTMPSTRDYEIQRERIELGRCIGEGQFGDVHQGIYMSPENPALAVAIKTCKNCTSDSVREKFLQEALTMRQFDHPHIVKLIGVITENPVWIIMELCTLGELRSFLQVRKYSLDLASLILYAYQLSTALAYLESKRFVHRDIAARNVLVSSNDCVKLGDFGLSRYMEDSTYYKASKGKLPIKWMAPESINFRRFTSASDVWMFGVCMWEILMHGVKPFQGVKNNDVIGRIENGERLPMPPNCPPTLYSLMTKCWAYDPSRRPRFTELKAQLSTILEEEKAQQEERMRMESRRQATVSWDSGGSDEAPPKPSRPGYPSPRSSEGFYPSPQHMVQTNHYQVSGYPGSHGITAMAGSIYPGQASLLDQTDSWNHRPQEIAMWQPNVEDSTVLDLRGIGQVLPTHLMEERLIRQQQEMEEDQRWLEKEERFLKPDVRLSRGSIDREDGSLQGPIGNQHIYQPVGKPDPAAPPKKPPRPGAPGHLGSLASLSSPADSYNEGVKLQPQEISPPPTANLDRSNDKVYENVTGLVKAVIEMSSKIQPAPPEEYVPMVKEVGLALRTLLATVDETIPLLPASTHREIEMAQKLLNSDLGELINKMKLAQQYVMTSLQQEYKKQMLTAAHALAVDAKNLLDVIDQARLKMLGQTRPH

[4] = system: Fibrinogen (Alexa647-labelled); assay: fibrinogen binders on compound microarrays, profiling panel, artefact control for SMM control-protein annotation, biochemical, small-molecule microarray, 635/667 nm fluorescence (AID 1131); settings: fibrinogen-A647 binding fluorescence, higher = more signal;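 further: z-score merges 667 nm fluorescence with per-spot signal-to-noise over triplicate slides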
[5] = molecular target: Follistatin (Homo sapiens) (UniProt P19883); assay: follistatin binders on small-molecule microarrays, primary screen, biochemical, small-molecule microarray, 635/667 nm fluorescence (AID 1132); settings: FST binding, 635 nm fluorescence, higher = more signal
Chain of Follistatin (Homo sapiens) (P19883 whole entry, looked up): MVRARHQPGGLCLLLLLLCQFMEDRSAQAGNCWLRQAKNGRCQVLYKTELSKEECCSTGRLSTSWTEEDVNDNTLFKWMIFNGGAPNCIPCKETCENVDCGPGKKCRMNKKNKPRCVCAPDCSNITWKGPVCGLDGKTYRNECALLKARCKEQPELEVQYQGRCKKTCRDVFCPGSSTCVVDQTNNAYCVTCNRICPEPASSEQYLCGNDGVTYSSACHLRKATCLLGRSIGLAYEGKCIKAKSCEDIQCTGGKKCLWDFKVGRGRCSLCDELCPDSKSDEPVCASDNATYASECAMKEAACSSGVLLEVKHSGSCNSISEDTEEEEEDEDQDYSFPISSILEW

[6] = molecular target: Fibroblast growth factor 2 (Homo sapiens) (UniProt P09038); assay: FGF2 binders on small-molecule microarrays, primary screen, biochemical, small-molecule microarray, 635/667 nm fluorescence (AID 1133); settings: small-molecule microarray binding, FGF2, fluorescence 635/667; higher = more signal
Chain of Fibroblast growth factor 2 (Homo sapiens) (P09038 whole entry, looked up): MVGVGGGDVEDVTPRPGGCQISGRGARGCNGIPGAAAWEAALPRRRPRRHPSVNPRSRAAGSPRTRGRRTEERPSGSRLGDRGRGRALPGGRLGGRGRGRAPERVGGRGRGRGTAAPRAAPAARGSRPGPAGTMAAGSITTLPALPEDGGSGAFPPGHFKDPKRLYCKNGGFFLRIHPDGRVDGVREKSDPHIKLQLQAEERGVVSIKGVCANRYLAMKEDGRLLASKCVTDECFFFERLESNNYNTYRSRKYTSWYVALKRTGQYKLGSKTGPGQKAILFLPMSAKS

[7] = mitochondrial membrane potential change in A549 cells, profiling panel, cell-based, JC-1 fluorescence, basal, 24 h, 100 nL (AID 1138); settings: higher = more signal;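 further: A549 lung adenocarcinoma cells under basal conditions with no added stimulus; test concentration not given here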
[8] = system: Lefty1; assay: Lefty1 binders on small-molecule microarrays, primary screen, biochemical, small-molecule microarray, 635/667 nm fluorescence (AID 1139); settings: small-molecule microarray binding, fluorescence 635/667; higher = more signal
[9] = system: wheat germ agglutinin (Triticum aestivum), Alexa647-labelled; assay: wheat germ agglutinin binders on compound microarrays, profiling panel, artefact control for SMM control-protein annotation, biochemical, small-molecule microarray, 635/667 nm fluorescence (AID 1140); settings: WGA-A647 binding, 635 nm fluorescence, higher = more signal;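 further: score merges 667 nm feature emission with signal to noise over triplicate slides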
[10] = molecular target: Luciferin 4-monooxygenase (Photinus pyralis) (UniProt P08659); assay: firefly luciferase enzyme inhibitors, primary screen, biochemical, luminescence, purified enzyme, 2006 set (AID 1141); settings: SteadyGlo luminescence, 30 min, higher = more signal, called active from +8 up or from −8 down;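 further: cell-free assay with purified firefly luciferase at 100 ng per well in PBS; test concentration not given here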
Chain of Luciferin 4-monooxygenase (Photinus pyralis) (P08659 whole entry, looked up): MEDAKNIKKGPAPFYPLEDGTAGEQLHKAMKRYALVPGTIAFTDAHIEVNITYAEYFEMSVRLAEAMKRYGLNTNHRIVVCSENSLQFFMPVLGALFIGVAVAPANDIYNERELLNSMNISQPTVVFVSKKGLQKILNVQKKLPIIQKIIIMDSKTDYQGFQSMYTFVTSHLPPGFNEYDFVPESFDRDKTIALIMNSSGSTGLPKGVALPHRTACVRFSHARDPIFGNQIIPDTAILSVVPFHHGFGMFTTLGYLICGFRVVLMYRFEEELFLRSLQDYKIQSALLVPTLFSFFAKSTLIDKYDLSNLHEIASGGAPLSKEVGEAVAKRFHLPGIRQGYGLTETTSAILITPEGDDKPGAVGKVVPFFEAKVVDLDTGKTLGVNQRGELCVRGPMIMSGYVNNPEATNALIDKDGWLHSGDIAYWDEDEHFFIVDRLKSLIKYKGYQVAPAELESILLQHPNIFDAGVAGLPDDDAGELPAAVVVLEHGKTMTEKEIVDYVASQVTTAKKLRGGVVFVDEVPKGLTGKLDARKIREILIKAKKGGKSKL

[11] = system: Wnt5a (protein binding on small-molecule microarray); assay: Wnt5a binders on small-molecule microarray, primary screen, biophysical, 635/667 nm fluorescence (AID 1142); settings: 635 nm fluorescence, higher = more signal;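 further: fluorescence read at 667 nm with signal to noise per printed feature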
[12] = cell viability in Huh7 cells, primary screen, cytotoxicity control for HCV replication inhibitor project, CellTiter-Glo luminescence, basal, 48 h (AID 1143); settings: Huh7 HCV replicon, higher = more signal, called active from +8 up or from −8 down;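 further: Huh7 hepatoma cells carrying a hepatitis C replication reporter with no stimulus; test concentration not given here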
[13] = P. aeruginosa biofilm formation inhibitors, primary screen, PAO1 strain, BacTiter-Glo luminescence, LB-PBS (AID 1144); settings: 12 h, higher = more signal
[14] = CREB reporter modulators without forskolin, primary screen, cell-based, PC12, CRE-LacZ reporter, unstimulated (AID 1145); settings: no forskolin, luminescence, 4.5 h, higher = more signal, called active from +8 up or from −8 down
[15] = CREB reporter modulators under forskolin, primary screen, cell-based, PC12, CRE-LacZ reporter, forskolin-stimulated (AID 1146); settings: luminescence, 4.5 h, higher = more signal, called active from +8 up or from −8 down;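 further: PC12 cells with 6xCRE LacZ reporter stimulated by forskolin 10 µM; beta-galactosidase reporter signal reflecting CREB driven transcription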
[16] = molecular target: Streptavidin (Streptomyces avidinii) (UniProt P22629); assay: streptavidin binders on small-molecule microarray, primary screen, artefact control for SMM compound annotation, biophysical, 635/667 nm fluorescence (AID 1147); settings: streptavidin binding, higher = more signal;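 further: signal reflects streptavidin binding to arrayed compounds as a control protein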
Chain of Streptavidin (Streptomyces avidinii) (P22629 whole entry, looked up): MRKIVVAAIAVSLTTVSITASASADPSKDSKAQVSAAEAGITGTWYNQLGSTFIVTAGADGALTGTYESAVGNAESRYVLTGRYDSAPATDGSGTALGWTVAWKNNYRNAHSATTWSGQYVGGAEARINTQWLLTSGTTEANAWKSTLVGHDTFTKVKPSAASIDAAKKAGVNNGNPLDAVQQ

[17] = small-molecule binders of probe aInhba, primary screen, biochemical, small-molecule microarray, 635/667 nm fluorescence (AID 1148); settings: higher = more signal;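 further: score merges 667nm spot fluorescence with signal-to-noise for antibody binding to printed compounds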
[18] = molecular target: Torsin-1A (Homo sapiens) (UniProt O14656); assay: torsin A binders from cell lysate, primary screen, small-molecule microarray, wild-type, 635/667 nm (AID 1149); settings: COS7 hTOR1A-WT lysate, 635 nm fluorescence, higher = more signal
Chain of Torsin-1A (Homo sapiens) (O14656 whole entry, looked up): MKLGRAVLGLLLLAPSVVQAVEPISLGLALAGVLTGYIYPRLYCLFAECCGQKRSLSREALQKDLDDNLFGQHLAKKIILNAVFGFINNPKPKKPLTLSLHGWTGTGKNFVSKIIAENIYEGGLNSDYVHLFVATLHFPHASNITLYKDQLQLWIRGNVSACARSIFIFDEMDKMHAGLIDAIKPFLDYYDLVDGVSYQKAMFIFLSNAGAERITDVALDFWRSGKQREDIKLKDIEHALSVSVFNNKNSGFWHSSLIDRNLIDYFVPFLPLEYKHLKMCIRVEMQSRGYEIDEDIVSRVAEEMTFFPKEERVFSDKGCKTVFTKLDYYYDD

[19] = molecular target: Torsin-1A (Homo sapiens) (UniProt O14656); assay: small-molecule binders of mutant TOR1A in lysate, primary screen, cell lysate, small-molecule microarray, COS7 lysate, 635/667 nm fluorescence (AID 1150); settings: COS7 hTOR1A mutant lysate, 635 nm fluorescence, higher = more signal;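 further: score pools 667 nm emission and signal to noise measuring lysate protein binding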
[20] = system: Sonic hedgehog protein (Shh); assay: small-molecule binders of Shh protein, primary screen, biochemical, small-molecule microarray, 635/667 nm fluorescence (AID 1151); settings: small-molecule microarray binding, 635 nm fluorescence; higher = more signal;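 further: Shh protein binding to compounds spotted on small-molecule microarray slides; score combines spot fluorescence intensity with signal-to-noise across triplicate slides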

Structure (SMILES) | composite z-score [1] | composite z-score [2] | composite z-score [3] | composite z-score [4] | composite z-score [5] | composite z-score [6] | z-score [7] | composite z-score [8] | composite z-score [9] | z-score [10] | composite z-score [11] | z-score [12] | z-score [13] | z-score [14] | z-score [15] | composite z-score [16] | composite z-score [17] | composite z-score [18] | composite z-score [19] | composite z-score [20]
NC(=O)[C@@H]1[C@H]2C(=O)O[C@H](c3ccccc3)[C@H](c3ccccc3)N2[C@H](c2ccc(O)cc2)[C@@]12C(=O)Nc1ccc(C#CC3=CCCCC3)cc12 | 1.43 | 1.18 | 0.284 | 0.789 | 1.02 | -0.201 | -2.5 | 0.847 | 1.03 | -0.589 (inactive) | 0.0867 | -5.11 (inactive) | 0.403 (inactive) | 1.17 (inactive) | 0.117 (inactive) | -0.102 | 0.468 | 0.558 | 0.281 | 2
CN1C(=O)C2C=CC(C(O)C=Cc3ccc([N+](=O)[O-])cc3)N(Nc3ccccc3)C2C1=O (stereo not given) | 1.26 | 1.24 | 0.198 | 1.01 | 1.1 | 0.028 | 0.509 | 0.637 | 0.289 | -1.02 (inactive) | 0.286 | -0.143 (inactive) | -0.585 (inactive) | 0.426 (inactive) | 0.528 (inactive) | 1.16 | 0.0497 | 0.0394 | -0.0071 | 0.428
C=CCNC(=O)[C@H]1[C@@H]2C(=O)O[C@@H](c3ccccc3)[C@@H](c3ccccc3)N2[C@@H](c2ccc(O)cc2)[C@]12C(=O)Nc1ccc(C#CCCO)cc12 | -0.0591 | -0.338 | 0.459 | -0.297 | 0.265 | -0.869 | 0.0152 | 0.358 | -0.48 | 0.361 (inactive) | -0.169 | 0.0368 (inactive) | 0.722 (inactive) | 0.452 (inactive) | -0.67 (inactive) | -0.374 | -0.152 | -0.944 | -0.187 | 0.717
COCCOC(=O)N1C(=O)[C@@]2(c3cc(C#CCCO)ccc31)[C@H](c1ccc(O)cc1)N1[C@H](c3ccccc3)[C@H](c3ccccc3)OC(=O)[C@H]1[C@@H]2C(=O)N1CCN(c2ncccn2)CC1 | 1.34 | 1.25 | 1.26 | 0.959 | 1 | 0.986 | 0.00649 | 0.883 | 0.932 | 0.832 (inactive) | 0.449 | -1.97 (inactive) | -0.185 (inactive) | -0.459 (inactive) | 0.648 (inactive) | 0.842 | 1.62 | 0.852 | 0.606 | 1.53
COC(=O)[C@@]1(CCC(=O)OC(C)(C)C)N=C(c2ccc(OCCCO)cc2)O[C@H]1c1ccccc1 | 0.467 | 0.896 | 0.517 | 0.554 | 0.693 | 0.989 | -0.4 | -0.85 | 0.492 | -5.22 (inactive) | 0.762 | -3.61 (inactive) | -0.24 (inactive) | 2.25 (inactive) | -2.12 (inactive) | -0.888 | 0.0319 | -0.831 | -0.275 | 0.443
CCOc1cc(C(O)C2C=CC3C(=O)N(c4ccccc4)C(=O)C3N2Nc2ccc(C(C)C)cc2)ccc1O (stereo not given) | 1.72 | 1.23 | 0.543 | 0.963 | 1.03 | 0.0704 | 0.898 | 0.135 | 1.3 | 0.12 (inactive) | 0.12 | -1.15 (inactive) | -0.941 (inactive) | 1.96 (inactive) | 0.193 (inactive) | 0.809 | -0.0375 | 0.159 | 0.57 | 0.323
CCCC(=O)N(CCc1c[nH]c2ccccc12)[C@@H]1CC(C(=O)NCCO)=C[C@H](Oc2c(I)cc(CO)cc2OC)[C@H]1O | -0.156 | -0.064 | -0.185 | -1.04 | 0.0919 | 0.289 | 1.13 | 0.0596 | 0.302 | -0.437 (inactive) | -0.0727 | -0.0737 (inactive) | -0.396 (inactive) | 0.486 (inactive) | -0.887 (inactive) | -0.268 | -0.128 | -0.24 | 0.0165 | -0.251
CC1CC/C=C\[C@H]2OC34C=CCN(Cc5ccccc5)C(=O)[C@H]3N(C(C)CO)C(=O)[C@@H]4C2C(=O)O1 (stereo not given in full) | -0.216 | -0.922 | -0.286 | -0.696 | 0.462 | -0.005 | 0.924 | 1.06 | -0.626 | -0.97 (inactive) | -0.125 | 0.0111 (inactive) | 0.647 (inactive) | 1.68 (inactive) | -0.0203 (inactive) | -0.556 | -0.0822 | -0.859 | -0.119 | 0.473
COC(=O)[C@@]1(Cc2ccc(OC)cc2)[C@H]2c3cc(C(=O)N4CCCC4)n(CCc4ccc(O)c(O)c4)c3C[C@H]2CN1C(=O)c1ccccc1 | 2.44 | 1.17 | 0.384 | 0.421 | 0.442 | -0.736 | -0.72 | -0.958 | 1.22 | -7.43 (inactive) | -0.0111 | -1.27 (inactive) | -0.128 (inactive) | 1.54 (inactive) | 0.706 (inactive) | 0.27 | 0.147 | -0.252 | 0.641 | -0.349
CCCCC(=C=CC[C@@H](O)c1cccc(OCCO)c1)C[C@@H](O)c1ccccn1 | 2.56 | 0.873 | -0.204 | 0.837 | 1.31 | 0.605 | 0.0206 | 1.2 | 0.26 | 0.0494 (inactive) | 0.252 | -0.19 (inactive) | -1.15 (inactive) | -0.102 (inactive) | 0.786 (inactive) | 1.5 | -0.0331 | 1.67 | 0.416 | 1.86
